Screening results deposited in PubChem BioAssay by National Center for Advancing Translational Sciences (NCATS).
Compounds with a hit are over-represented: about 8.3% of the library has one in this group of screens.
HCV inh – inhibitors of hepatitis C virus infection; Huh7.5.1 HCVcc-Cre infection, luciferase reporter, 44 h; Potency, µM (series often up to 41.8 µM), actives largely listed as inhibitors; 340,000 compounds, 3.4% hits
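Infectious HCVcc-Cre (~0.5 moi) was added to cells just after compound, with cells seeded 4 h earlier at 1,000 per well. Luciferase activity after 44 h culture reported infection; substrate was incubated 15 min at room temperature before reading.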
FMDV inh – foot and mouth disease virus antiviral activity; 410,000 compounds, 1.2% hits; Potency, µM (highest dose often 57.9 µM), most hits filed as inhibitors; FMDV antiviral cell-based qHTS; calls by dose curve; tested in HEK293T cells; also: read-out not given here; nearly all actives have a fitted effect of over 45% in size
Giardia FBPA inh – Giardia lamblia aldolase inhibition | purified Giardia FBPA | 290,000 compounds, 0.71% hits | Potency, µM (series often up to 59.6 µM), hits mostly inhibitors | A8B2U2; also: nearly all actives have a fitted effect of over 55% in size
Target sequence (A8B2U2 whole entry, looked up): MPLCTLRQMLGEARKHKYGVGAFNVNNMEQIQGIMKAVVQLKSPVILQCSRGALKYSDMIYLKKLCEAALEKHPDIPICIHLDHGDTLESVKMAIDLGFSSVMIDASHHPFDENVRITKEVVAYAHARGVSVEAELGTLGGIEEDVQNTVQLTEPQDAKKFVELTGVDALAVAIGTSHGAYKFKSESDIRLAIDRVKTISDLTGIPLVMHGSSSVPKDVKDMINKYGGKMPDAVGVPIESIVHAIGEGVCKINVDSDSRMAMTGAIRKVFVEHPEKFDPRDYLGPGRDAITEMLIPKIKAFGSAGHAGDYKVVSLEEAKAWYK
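Giardia FBPA (40 nM reagent) was preincubated 10 min at RT with compound (up to 57.5 uM final), then substrate plus GAPDH/TPI/NAD/arsenate coupling system with diaphorase/resazurin was added; resorufin fluorescence (525/598 nm) was read after 20 min.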
HCMV antiviral – inhibitors of human cytomegalovirus; HFF cells, HCMV-luciferase reporter, 72 h; active compounds read low; activity change, negative = inhibition, % at 57.5 µM; 410,000 compounds, 4.5% hits; AID 1259415; in the data active = activity change below about -60%; inconclusive = no clear call, values can overlap the other calls; inactive = above about -39%
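Human foreskin fibroblasts infected with luciferase-reporter HCMV at MOI 1 PFU/cell, compounds at two doses. Luciferase measured 72 h post infection; normalized to buffer-only basal and Salinomycin (10uM) controls.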
Lassa entry inh – blocks Lassa virus binding to or entry into cells; Lassa virus pseudotype entry inhibition, cell reporter; Potency, µM (titrated, usually from 37.9 µM), hits mostly inhibitors; 300,000 compounds, 1.2% hits; AID 540256; calls by dose curve; tested in HEK293 cells; also: nearly all actives have a fitted effect of over 50% in size
MARV entry inh – inhibitors of Marburg virus binding or cell entry | Potency, µM (top dose mostly 37.8 µM), hits mostly inhibitors | Marburg virus pseudotyped entry inhibition, cell reporter | 300,000 compounds, 1.8% hits; calls by dose curve; tested in HEK293 cells
A number is an active result; . = inactive; ? = inconclusive; / = no result shown; ! = a repeat was not active; [ ] = another dose, or the depositor's remark. Unless noted, calls follow the shape of the dose curve; as a rule, active = well fitted curve in the direction sought with a large enough effect; inconclusive = small, poorly fitted or top-dose-only effect, or another doubt; inactive = no such curve, though single readings can be large; an effect the other way counts as inactive or inconclusive.

SMILES	HCV inh	FMDV inh	Giardia FBPA inh	HCMV antiviral	Lassa entry inh	MARV entry inh
CS(=O)(=O)CCNCc1ccc(-c2ccc3ncnc(Nc4ccc(OCc5cccc(F)c5)c(Cl)c4)c3c2)o1	/	/	/	.	/	/
COc1ccc(CN2CCCC(n3cc(C(=O)N4CCCCC4)nn3)C2)c(OC)c1 (stereo not drawn)	/	.	/	/	/	/
O=C1CCCc2[nH]c(=O)c(-c3nc(-c4cccc([N+](=O)[O-])c4)cs3)cc21	/	.	/	.	.	.
Cc1c(C(=O)NCc2nccs2)cnn1-c1ncc2c(n1)-c1ccccc1CC2	/	.	/	/	/	/
Cc1ccc(/C=C/c2onc(C)c2S(=O)(=O)N2CCC(C(=O)N3CCC(N(C)C(C)C)CC3)CC2)cc1	/	.	/	-101	.	/
COc1ccccc1OCC(=O)N(Cc1nc(-c2ccccc2)no1)C1CCCCC1	11.2µM	.	.	.	.	?
O=C(Nc1ccccc1)c1nn(-c2ccccc2)c(=O)cc1C(F)(F)F	?	.	.	.	.	.
COc1cccc(Cn2c(Oc3cccc(C)c3)nc3c2c(=O)n(C)c(=O)n3C)c1	11µM	.	.	.	?	?
CCC(c1nnnn1C(C)(C)C)N1CCN(Cc2ccccc2OC)CC1 (stereo not drawn)	.	.	.	-71.8	/	/
Cc1cccn2c(=O)c3cc(C(=O)N(Cc4ccccc4)C(C)C)sc3nc12	/	?	/	.	?	3.98µM
Cc1cc(C)cc(N=Cc2ccc([N+](=O)[O-])s2)c1	?	.	.	.	?	?
COc1ccc2c(c1)C(=O)[C@@H](OC(=O)Nc1ccc(C)c(Br)c1)[C@H](c1ccc(OC)c(Br)c1)O2	/	/	.	/	/	/
CCCc1nc2ccccc2c(C(=O)OCC(=O)N2CCc3ccccc32)c1CC	8.9µM	?	.	.	?	?
Cc1ccc(-c2nc(CS(=O)CC(=O)N3CCN(c4cccc(Cl)c4)CC3)c(C)o2)cc1 (stereo not drawn)	/	.	/	?	.	.
CN1CCc2cc(O)c(O)cc2C(c2ccccc2)C1 (stereo not drawn)	?	.	.	.	?	12.6µM!
COc1ccc(-c2cc(C#N)nc(N3CCNCC3)n2)cc1	.	.	.	.	.	?
CCCN(CCC)CCCNC(=S)Nc1ccc2nc(N3CCN(CC)CC3)cc(C)c2c1	?	.	.	.	/	/
C[C@@H](c1ccccc1)N1C(=O)[C@H]2[C@@H]3[C@H](O)C=CC(=O)[C@H]3CC[C@H]2C1=O	/	/	.[12.9 µM]	/	/	/
O=C(CCCN1C(=O)/C(=C/c2cccs2)SC1=S)Nc1cc([N+](=O)[O-])ccc1O	.	.	/	-73	/	/
CN(C)CCCN(C(=O)c1cc2cc([N+](=O)[O-])ccc2s1)c1nc2cc3c(cc2s1)OCCO3	?	40µM	/	-98	?	?
CCN(CC)S(=O)(=O)c1ccc(C(=O)NCc2cccs2)cc1	.	.	.	.	2.9µM	.
C=CCSc1nnc(NC(=O)c2nc(SCC)ncc2Cl)s1	.	.	.	.	.	.
CCOCCCNC(=S)N1CCCN(c2nc3cc(C)ccc3cc2C#N)CC1	.	.	.	.	.	.
C=CCn1c(Oc2ccccc2)nc2c1c(=O)n(C)c(=O)n2C	.	.	.	.	.	.
NNC(=O)c1ccc(OCC2CC(c3ccc(Cl)cc3)=NO2)cc1 (stereo not drawn)	?	.	.	-95	?	?
SMILES	HCV inh	FMDV inh	Giardia FBPA inh	HCMV antiviral	Lassa entry inh	MARV entry inh
COc1ccc(OC)c(S(=O)(=O)Nc2ccc(Oc3ccccc3)cc2)c1	?	.	.	-64	.	.
Cc1ccccc1Cn1c(CN2CCC(C(=O)NCc3cccnc3)CC2)cc2ccccc21	/	?	/	.	.	/
Cc1ccc(Cn2ncc3c(NN)ncnc32)cc1	?	.	.	-86.4	?	.
CCOC(=O)c1ccc(NC(=O)COc2ccccc2CNCCc2ccccc2)cc1	?	.	.	-65	/	/
CC(=O)NC(Cc1cccc(C)c1)C(=O)NC1CCN(C(=O)c2ccc([N+](=O)[O-])cc2)CC1 (stereo not drawn)	.	.	.	-74.4	.	.
CCCN(CCC)CCCNC(=S)Nc1ccc2nc(N3CCN(C)CC3)cc(C)c2c1	12.6µM	.	.	.	/	/
OCc1ccc(-c2ccc(-c3ccc(CO)s3)o2)s1	/	.	.	/	/	/
